In PubChem BioAssay:
Unmarked numbers belong to inactive results. For part of these data: Measured potencies and affinities stand elsewhere. The source made the active and inactive calls. Unless noted, how the calls were made is not given here.

Key:
[1] = antimalarial activity against Dd2 strain (AID 2302;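 active means growth inhibition above 50% at the single 2 µM test dose, taken to imply half-maximal potency below 2 µM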;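 further: 0% = DMSO untreated growth and 100% = chloroquine plus artemisinin killed control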); settings: P. falciparum Dd2 in RBCs, LDH growth readout, 72 h; at 2 µM; active compounds read high
[2] = HepG2 cytotoxicity, primary screen, cytotoxicity control for P. falciparum antimalarial project, cell-based, ATP luminescence (AID 2303;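 active means inhibition above 50%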;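 further: 0% = DMSO wells and 100% = digitonin-killed cells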); settings: HepG2 viability, 24-48 h, at 10 µM, active compounds read high
[3] = target: L-lactate dehydrogenase (Plasmodium falciparum (isolate CDC / Honduras)) (UniProt Q27743); assay: PfLDH activity inhibition – cell lysate, 3D7 strain, counter-screen for P. falciparum growth inhibition project (AID 2304);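 further: 0% = vehicle and 100% = reference inhibitor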; settings: P. falciparum 3D7 crude extract, LDH APAD/NBT absorbance; at 2 µM; active compounds read high
[4] = inhibition of 3D7 malaria parasite growth – strain 3D7 (AID 2306);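 further: 0% = DMSO wells and 100% = chloroquine plus artemisinin control wells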; settings: P. falciparum 3D7 erythrocytic growth, LDH absorbance, 72 h; at 2 µM; active compounds read high
[5] = target: Calcium-dependent protein kinase 1 (Plasmodium falciparum (isolate 3D7)) (UniProt P62344); assay: PfCDPK1 kinase inhibitors, biochemical, TCAMS library (AID 1159585; cut-off not given, nearly all actives have IC50 up to about 0.98 µM;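 further: inhibitors leave more ATP so luminescence rises with inhibition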); settings: recombinant PfCDPK1, Kinase-Glo ATP depletion luminescence
[6] = target: Plasmodium falciparum protein kinase 6 (PK6, PF3D7_1337100) (UniProt Q8IDW1); assay: PfPK6 kinase inhibitors, biochemical, TCAMS library (AID 1159586); settings: recombinant PfPK6, Kinase-Glo ATP depletion luminescence
[7] = target: Protein kinase 7 (PK7), Plasmodium falciparum 3D7 (PF3D7_0213400) (UniProt Q7YTF7); assay: inhibition of Plasmodium PK7 catalytic activity – biochemical, TCAMS antimalarial set, Kinase-Glo luminescence (AID 1159587); settings: recombinant PfPK7, Kinase-Glo ATP depletion luminescence
[8] = target: Calcium-dependent protein kinase 4 (Plasmodium falciparum (isolate 3D7)) (UniProt Q8IBS5); assay: PfCDPK4 kinase inhibitors, biochemical, TCAMS library (AID 1159588; cut-off not given, nearly all actives have IC50 up to about 0.91 µM); settings: recombinant PfCDPK4, Kinase-Glo ATP depletion luminescence
Chain of Calcium-dependent protein kinase 4 (Plasmodium falciparum (isolate 3D7)) (Q8IBS5 whole entry, looked up): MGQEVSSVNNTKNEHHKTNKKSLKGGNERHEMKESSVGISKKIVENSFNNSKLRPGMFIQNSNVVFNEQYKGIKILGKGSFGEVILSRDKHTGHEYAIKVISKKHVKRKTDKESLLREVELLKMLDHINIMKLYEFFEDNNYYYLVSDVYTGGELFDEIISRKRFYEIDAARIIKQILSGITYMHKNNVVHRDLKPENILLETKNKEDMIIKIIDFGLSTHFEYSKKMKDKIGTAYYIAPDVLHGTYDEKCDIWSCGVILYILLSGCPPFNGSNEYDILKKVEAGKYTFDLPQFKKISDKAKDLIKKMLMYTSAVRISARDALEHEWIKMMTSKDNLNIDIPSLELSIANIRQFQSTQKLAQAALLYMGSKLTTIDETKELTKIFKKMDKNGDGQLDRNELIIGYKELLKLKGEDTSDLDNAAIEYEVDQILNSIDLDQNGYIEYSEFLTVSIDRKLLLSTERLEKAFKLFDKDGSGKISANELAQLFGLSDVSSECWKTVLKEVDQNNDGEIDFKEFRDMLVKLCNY

Chain of Protein kinase 7 (PK7), Plasmodium falciparum 3D7 (PF3D7_0213400) (Q7YTF7 1-343): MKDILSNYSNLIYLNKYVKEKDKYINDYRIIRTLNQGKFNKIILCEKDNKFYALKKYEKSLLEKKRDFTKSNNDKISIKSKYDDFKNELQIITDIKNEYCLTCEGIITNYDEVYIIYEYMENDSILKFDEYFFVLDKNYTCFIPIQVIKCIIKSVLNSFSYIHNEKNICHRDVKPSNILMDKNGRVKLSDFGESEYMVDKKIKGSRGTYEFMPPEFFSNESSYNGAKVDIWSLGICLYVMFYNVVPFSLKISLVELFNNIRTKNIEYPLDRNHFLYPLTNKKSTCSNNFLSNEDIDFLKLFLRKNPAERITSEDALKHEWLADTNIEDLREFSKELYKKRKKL
Chain of Plasmodium falciparum protein kinase 6 (PK6, PF3D7_1337100) (Q8IDW1 1-305): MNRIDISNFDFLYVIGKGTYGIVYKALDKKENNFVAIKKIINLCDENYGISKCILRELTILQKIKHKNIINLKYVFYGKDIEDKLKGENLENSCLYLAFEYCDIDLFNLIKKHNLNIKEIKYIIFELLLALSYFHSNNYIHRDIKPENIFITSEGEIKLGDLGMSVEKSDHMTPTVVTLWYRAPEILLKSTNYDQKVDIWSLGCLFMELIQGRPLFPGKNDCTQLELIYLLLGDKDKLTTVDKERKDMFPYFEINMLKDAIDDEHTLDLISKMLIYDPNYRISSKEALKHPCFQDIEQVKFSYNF
Chain of L-lactate dehydrogenase (Plasmodium falciparum (isolate CDC / Honduras)) (Q27743 whole entry, looked up): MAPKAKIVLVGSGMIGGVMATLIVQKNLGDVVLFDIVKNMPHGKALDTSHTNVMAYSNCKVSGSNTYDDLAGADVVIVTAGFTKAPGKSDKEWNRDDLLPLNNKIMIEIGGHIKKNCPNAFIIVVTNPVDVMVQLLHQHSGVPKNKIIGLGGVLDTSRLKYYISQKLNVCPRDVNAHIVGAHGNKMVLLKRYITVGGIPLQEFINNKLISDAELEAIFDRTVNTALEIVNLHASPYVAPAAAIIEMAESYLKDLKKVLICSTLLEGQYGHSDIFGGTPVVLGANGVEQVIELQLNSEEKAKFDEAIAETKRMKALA
Chain of Calcium-dependent protein kinase 1 (Plasmodium falciparum (isolate 3D7)) (P62344 whole entry, looked up): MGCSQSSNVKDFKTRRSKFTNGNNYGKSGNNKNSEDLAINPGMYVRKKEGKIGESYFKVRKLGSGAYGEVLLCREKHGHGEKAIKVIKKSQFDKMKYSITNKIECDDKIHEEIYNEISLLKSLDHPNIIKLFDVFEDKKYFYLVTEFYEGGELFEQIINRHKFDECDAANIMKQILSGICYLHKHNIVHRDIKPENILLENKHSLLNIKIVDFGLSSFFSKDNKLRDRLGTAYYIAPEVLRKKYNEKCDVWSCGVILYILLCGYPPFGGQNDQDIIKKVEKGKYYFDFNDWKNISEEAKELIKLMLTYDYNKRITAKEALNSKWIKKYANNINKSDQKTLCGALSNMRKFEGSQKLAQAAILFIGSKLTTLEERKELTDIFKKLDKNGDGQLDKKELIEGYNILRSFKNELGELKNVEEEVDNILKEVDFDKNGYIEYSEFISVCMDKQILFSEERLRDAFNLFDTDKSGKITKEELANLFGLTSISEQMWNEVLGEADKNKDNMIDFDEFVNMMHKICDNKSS

| Compound | growth inhibition [1] | inhibition [2] | inhibition [3] | growth inhibition [4] | outcome [5] | outcome [6] | outcome [7] | outcome [8] |
| --- | --- | --- | --- | --- | --- | --- | --- | --- |
| CCn1c(SCc2ccccc2)nc2c1c(=O)[nH]c(=O)n2C | 30% | 1% | -1% | 96% (active) | inactive | inactive | inactive | inactive |
| CCN(CC)CCCNc1c2ccccc2nc2ccccc12 | 0% | 17% | -1% | 100% (active) | inactive | inactive | inactive | inactive |
| NC(N)=Nc1nc(-c2cccc(NC(=O)NCC(c3ccccc3)c3ccccc3)c2)cs1 | 87% (active) | -3% | 1% | 100% (active) | inactive | inactive | inactive | inactive |
